PubChem BioAssay (NCI)
This is part of a sample that, as a whole, favours compounds with a hit. Of some 79,000 tested, about 15% had one in any assay. Calls of active or inactive are those of the source. Rule as the data show it: active = growth inhibition above about 70%; inactive = the rest.

Legend:
[1] = NCI Yeast Anticancer Drug Screen. Data for the wt1 strain (AID 149);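 also: 0% = growth of vehicle-treated wt1 cultures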; conditions: S. cerevisiae wt1 strain (SPY 50644) growth inhibition, stronger effect = higher value
Procedure, shortened: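 Compounds are added to wt1 yeast cultures. Growth is then measured. Inhibition is expressed relative to vehicle-treated controls.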

[2] = NCI Yeast Anticancer Drug Screen. Data for the rad50EPP+ strain (AID 151);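 also: 0% = growth of vehicle-treated control cultures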; conditions: S. cerevisiae rad50 mutant strain, stronger effect = higher value
Procedure, shortened: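 One strain with a rad50 alteration (rad50EPP+) was compound-treated, its growth then compared to that of vehicle controls.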

[3] = NCI Yeast Anticancer Drug Screen. Data for the mgt1 strain (AID 153); conditions: S. cerevisiae mgt1 mutant growth inhibition, stronger effect = higher value
Procedure, shortened: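 After exposure of the mgt1 yeast mutant to compound, growth was measured and reported as inhibition compared with vehicle controls.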

[4] = NCI Yeast Anticancer Drug Screen. Data for the rad50 strain (AID 155);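 also: 0% = growth of vehicle-only cultures of the same strain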; conditions: S. cerevisiae rad50 strain growth inhibition, stronger effect = higher value
Procedure, shortened: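 Inhibition values express reduced yeast growth in compound-treated cultures relative to vehicle-treated controls.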

[5] = NCI Yeast Anticancer Drug Screen. Data for the mec2-1 strain (AID 157); conditions: S. cerevisiae mec2-1 strain, stronger effect = higher value
Procedure, shortened: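 Test agents were screened against the mec2-1 yeast strain, with defined DNA repair or cell cycle alteration. Growth was scored as inhibition against vehicle-only controls.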

[6] = NCI Yeast Anticancer Drug Screen. Data for the rad14 strain (AID 159);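 also: 0% = growth of vehicle-treated control cultures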; conditions: S. cerevisiae rad14 strain growth inhibition, stronger effect = higher value
Procedure, shortened: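 A mutant yeast strain defective in DNA damage repair is treated with compound; inhibition of its growth is scored against untreated, vehicle-exposed cultures.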

[7] = NCI Yeast Anticancer Drug Screen. Data for the sgs1 mgt1 strain (AID 161);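 also: 0% = growth of cultures given vehicle only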; conditions: S. cerevisiae sgs1 mgt1 strain, stronger effect = higher value
Procedure, shortened: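 Genetically altered yeast, compound exposure, growth inhibition relative to vehicle.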

[8] = NCI Yeast Anticancer Drug Screen. Data for the CLN2oe strain (AID 163);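 also: 0% = growth of vehicle-only control cultures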; conditions: S. cerevisiae CLN2oe strain, stronger effect = higher value
Procedure, shortened: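 Here, growth inhibition in a cell-cycle-altered yeast strain after compound exposure was quantified against vehicle control growth.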

[9] = NCI Yeast Anticancer Drug Screen. Data for the cln2 rad14 strain (AID 165);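 also: 0% = growth equal to vehicle treated cultures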; conditions: S. cerevisiae cln2 rad14 strain, stronger effect = higher value
Procedure, shortened: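 Growth of compound-exposed yeast (cln2 rad14 genotype) measured and expressed as inhibition relative to vehicle.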

[10] = NCI Yeast Anticancer Drug Screen. Data for the bub3 strain (AID 167); conditions: S. cerevisiae bub3 mutant strain, stronger effect = higher value
Procedure, shortened: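 Steps: expose the mutant yeast strain to compound; grow alongside vehicle-treated cultures; measure growth; express inhibition against the vehicle cultures.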

[11] = NCI Yeast Anticancer Drug Screen. Data for the wt2 strain (AID 169);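 also: 0% = growth of vehicle-treated yeast cultures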; conditions: S. cerevisiae wt2 strain growth inhibition, stronger effect = higher value
Procedure, shortened: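 Genetically defined yeast strains from a DNA-repair/cell-cycle panel were used. Compound-exposed yeast growth was measured, and the inhibition was calculated relative to vehicle treatment.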

[12] = NCI Yeast Anticancer Drug Screen. Data for the mlh1 strain (AID 171);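 also: 0% = growth of vehicle-treated control cultures of the same strain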; conditions: S. cerevisiae mlh1 strain growth inhibition, stronger effect = higher value
Procedure, shortened: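 Here the genetically defined yeast mutant is grown with each compound, and the extent to which its growth falls below that of vehicle-exposed cells is reported.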

[13] = NCI Yeast Anticancer Drug Screen. Data for the sgs1 strain (AID 173);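 also: 0% = growth of vehicle-only control cultures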; conditions: S. cerevisiae sgs1 mutant, stronger effect = higher value
Procedure, shortened: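 Relative growth inhibition, referenced to vehicle, was determined in a yeast strain with a defined alteration affecting DNA damage repair or cell cycle control after compound exposure.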

[14] = NCI Yeast Anticancer Drug Screen. Data for the mlh1 rad18 strain (AID 175); conditions: S. cerevisiae mlh1 rad18 strain growth inhibition, stronger effect = higher value
Procedure, shortened: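 In this whole-cell yeast screen, a strain with altered DNA damage repair is challenged with compound, and its growth is measured against matched vehicle-treated controls.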

[15] = NCI Yeast Anticancer Drug Screen. Data for the rad18 strain (AID 177); conditions: S. cerevisiae rad18 mutant growth inhibition, stronger effect = higher value
Procedure, shortened: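 Screen uses a yeast strain with a defined lesion in DNA damage repair; compound effect is read as loss of growth compared to untreated vehicle cultures.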

[16] = NCI Yeast Anticancer Drug Screen. Data for the rad52 strain (AID 147);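 also: 0% = growth of vehicle-treated control cultures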; conditions: S. cerevisiae rad52 mutant growth inhibition, stronger effect = higher value
Procedure, shortened: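 Measured: yeast growth inhibition. System: strain with a defined DNA damage repair alteration. Reference: vehicle-treated control cultures.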

[17] = at 5.0 µM (retest, dose inferred, filed as 0.5)
[18] = at 50.0 µM (retest, dose inferred, filed as 5.0)

Measured: growth inhibition

COc1ccc2oc(-c3ccc(Cl)cc3)c(N3CCN(C)CC3)c2c1
inactive: [1]; at 1.2 µM -1% | [1]; at 3.7 µM -3% | [1]; at 11.0 µM 30% | [2]; at 1.2 µM -1% | [2]; at 3.7 µM -4% | [2]; at 11.0 µM 28% | [3]; at 1.2 µM -2% | [3]; at 3.7 µM -1% | [4]; at 1.2 µM -3% | [4]; at 3.7 µM 0% | [4]; at 50.0 µM 56.3% | [5]; at 1.2 µM -3% | [5]; at 3.7 µM -3% | [5]; [17] 9% | [5]; at 50.0 µM 54.7% | [6]; at 1.2 µM 0% | [6]; at 3.7 µM 13% | [7]; [17] 23% | [7]; at 50.0 µM 58.5% | [8]; at 1.2 µM -6% | [8]; at 3.7 µM -5% | [9]; [17] 17% | [10]; at 1.2 µM -3% | [10]; at 3.7 µM -6% | [10]; [17] 17% | [10]; at 50.0 µM 62.1% | [11]; at 1.2 µM 0% | [11]; at 3.7 µM -3% | [12]; at 1.2 µM -2% | [12]; at 3.7 µM 0% | [13]; at 1.2 µM -1% | [13]; at 3.7 µM 0% | [14]; [17] 59% | [14]; at 50.0 µM 51.5% | [15]; at 1.2 µM 1% | [15]; at 3.7 µM 4%
active: [1]; at 33.0 µM 99% | [1]; at 100.0 µM 99% | [2]; at 33.0 µM 99% | [2]; at 100.0 µM 99% | [3]; at 11.0 µM 99% | [3]; at 33.0 µM 100% | [3]; at 100.0 µM 99% | [4]; [17] 79% | [4]; at 11.0 µM 94% | [4]; at 33.0 µM 99% | [4]; [18] 99% | [4]; at 100.0 µM 99% | [5]; at 11.0 µM 87% | [5]; at 33.0 µM 98% | [5]; [18] 100% | [5]; at 100.0 µM 99% | [6]; at 11.0 µM 99% | [6]; at 33.0 µM 99% | [6]; at 100.0 µM 99% | [7]; [18] 100% | [8]; at 11.0 µM 98% | [8]; at 33.0 µM 99% | [8]; at 100.0 µM 98% | [9]; [18] 98% | [9]; at 50.0 µM 99.5% | [10]; at 11.0 µM 98% | [10]; at 33.0 µM 99% | [10]; [18] 99% | [10]; at 100.0 µM 99% | [11]; at 11.0 µM 97% | [11]; at 33.0 µM 99% | [11]; at 100.0 µM 99% | [12]; at 11.0 µM 90% | [12]; at 33.0 µM 99% | [12]; at 100.0 µM 99% | [13]; at 11.0 µM 96% | [13]; at 33.0 µM 99% | [13]; at 100.0 µM 99% | [14]; [18] 99% | [15]; at 11.0 µM 91% | [15]; at 33.0 µM 99% | [15]; at 100.0 µM 99%

COc1ccc(SCc2cc(OC)ccc2OC)cc1
active: [10]; [18] 73%
inactive: [16]; at 1.2 µM 0% | [16]; at 3.7 µM 2% | [16]; at 11.0 µM 4% | [16]; at 33.0 µM 3% | [16]; at 100.0 µM 3% | [2]; at 1.2 µM 15% | [2]; at 3.7 µM 18% | [2]; at 11.0 µM 27% | [2]; at 33.0 µM 30% | [2]; at 100.0 µM 18% | [4]; at 1.2 µM 0% | [4]; at 3.7 µM 1% | [4]; [17] -8% | [4]; at 11.0 µM 2% | [4]; at 33.0 µM 2% | [4]; [18] 66% | [4]; at 50.0 µM 60.5% | [4]; at 100.0 µM 3% | [5]; at 1.2 µM -1% | [5]; at 3.7 µM -7% | [5]; [17] -26% | [5]; at 11.0 µM -6% | [5]; at 33.0 µM -9% | [5]; [18] 14% | [5]; at 50.0 µM 13.9% | [5]; at 100.0 µM -3% | [6]; at 1.2 µM 0% | [6]; at 3.7 µM -2% | [6]; at 11.0 µM -3% | [6]; at 33.0 µM 0% | [6]; at 100.0 µM 2% | [7]; [17] -27% | [7]; [18] 37% | [7]; at 50.0 µM 67% | [8]; at 1.2 µM -4% | [8]; at 3.7 µM -9% | [8]; at 11.0 µM -6% | [8]; at 33.0 µM -8% | [8]; at 100.0 µM -2% | [9]; [17] -25% | [9]; [18] 58% | [9]; at 50.0 µM 20.1% | [10]; at 1.2 µM 3% | [10]; at 3.7 µM 13% | [10]; [17] -17% | [10]; at 11.0 µM 24% | [10]; at 33.0 µM 21% | [10]; at 50.0 µM 61.3% | [10]; at 100.0 µM 14% | [11]; at 1.2 µM -2% | [11]; at 3.7 µM 0% | [11]; at 11.0 µM -2% | [11]; at 33.0 µM 0% | [11]; at 100.0 µM 1% | [12]; at 1.2 µM -2% | [12]; at 3.7 µM -4% | [12]; at 11.0 µM 0% | [12]; at 33.0 µM -4% | [12]; at 100.0 µM 0% | [13]; at 1.2 µM -2% | [13]; at 3.7 µM -4% | [13]; at 11.0 µM -2% | [13]; at 33.0 µM -2% | [13]; at 100.0 µM 0%
